According to PubChem BioAssay (NCATS):
Inconclusive results are not listed. Entries that show only a call come without a potency. Active and inactive are the calls of the source. The call rests on the fitted dose curve; in most records, active means well fitted curve in the direction sought with a large enough effect; inconclusive means small, poorly fitted or top-dose-only effect, or another doubt; inactive means no such curve, though single readings can be large; an effect the other way counts as inactive or inconclusive.

How the values were obtained:
[1] = target: Calcium and integrin-binding protein 1 (Homo sapiens) (UniProt Q99828); assay: Primary qHTS for Identification of Calcium Integrin Binding Protein 1 (CIB1) Competitor (AID 1508620);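 further: GST tagged CIB1 binding a fluorescein labelled alphaIIb integrin peptide tracer; top concentration of the series differs between compounds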
Sequence of Calcium and integrin-binding protein 1 (Homo sapiens) (Q99828 whole entry, looked up): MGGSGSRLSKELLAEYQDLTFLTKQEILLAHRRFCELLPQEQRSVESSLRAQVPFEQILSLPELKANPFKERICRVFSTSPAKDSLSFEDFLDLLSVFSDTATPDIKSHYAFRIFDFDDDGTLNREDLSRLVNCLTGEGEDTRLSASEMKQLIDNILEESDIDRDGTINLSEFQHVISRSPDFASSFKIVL
Procedure, shortened: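 Fluorescence polarization competition: GST-tagged CIB1 (1 uM final) preincubated with compound 15 min at room temperature, then FITC-labelled alphaIIb peptide (100 nM final) added. After 15 min at room temperature, polarization read at Ex 480/Em 540.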

[2] = Primary qHTS for inhibitors of nuclear receptor binding SET domain protein 2 (NSD2) in an isogenic RCH-ACV NSD2 p.E1099K mutant (9B) (AID 1645876); further: nearly all actives have a fitted effect of over 70% in size
[3] = Primary qHTS for inhibitors of nuclear receptor binding SET domain protein 2 (NSD2) in an RCH-ACV wild type WT cells (2C) (AID 1645877); further: nearly all actives have a fitted effect of over 70% in size; further: potency means the concentration at half of the fitted maximal effect

SMILES	Potency [1]	Potency [2]	Potency [3]
COC(=O)C1=COC(O[C@@H]2O[C@H](CO)[C@@H](O)[C@H](O)[C@H]2O)C2C(C)C(=O)CC12 (some centres undefined)	inactive	inactive	inactive
C=C(CCO)C(=O)OCC1OCC(OC(=O)C(=C)CCO[C@@H]2O[C@H](COC(=O)C(=C)CCO[C@@H]3O[C@H](CO)[C@@H](O)[C@H](O)[C@H]3O)[C@@H](O)[C@H](O)[C@H]2O)C(O)C1O (some centres undefined)	inactive	inactive	inactive
Cn1cc(-c2c[nH]c3ncnc(N4CCOCC4)c23)cn1	inactive	inactive	23.1 µM (active)
O=C(OC[C@H]1O[C@@H](Oc2ccccc2CO)[C@H](O)[C@@H](O)[C@@H]1O)c1ccccc1	inactive	inactive	inactive
CC(C)[C@@H](C(=O)O)N1Cc2c(cc(O)c3c2O[C@]2(C3)[C@H](C)CCC3C(C)(C)[C@H](O)[C@H](O)C[C@@]32C)C1=O (some centres undefined)	inactive	inactive	inactive
O=C(O)Cc1cn([C@@H]2OC[C@@H](O[C@@H]3O[C@H](CO)[C@@H](O)[C@H](O)[C@H]3O)[C@H](O)[C@H]2O[C@@H]2O[C@H](CO)[C@@H](O)[C@H](O)[C@H]2O)c2ccccc12	inactive	inactive	inactive
COc1c(O)cc2c(c1O)C(=O)O[C@H](C)[C@H]2O	inactive	inactive	inactive
C[C@@H]1O[C@@H](O[C@@H]2\C=C/C=C\C=C/C=C\C[C@H](C)OC(=O)/C=C\[C@H]3O[C@@H]3C[C@H](O)C[C@]3(O)C[C@@H](O)[C@@H](C(=O)O)[C@H](C2)O3)[C@H](O)[C@H](N)[C@@H]1O	inactive	inactive	inactive
